# From PubChem BioAssay AID504521 (NMMLSC, 2011)
# This is one part of the list. Unmarked numbers belong to inactive results.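 The calls were made as follows: active = compounds whose bead fluorescence drops by more than 37 kMESF across the dose range, marking them as dye quenchers; inactive = the rest.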
# Experiment: aptamer fluorescence quenchers, flow cytometry – biochemical, cherry pick 1, bead-based flow cytometry, artefact control for GRK2 RNA aptamer inhibitor project, dose response (AID 504521)
# Conditions: Fluorescent RNA aptamer beads, quenching, stronger effect = higher value
smiles,measurement,value
COc1ccc(N2C(=O)/C(=C/c3ccco3)C(=O)NC2=S)cc1,fluorescence change (kMESF span),12 kMESF
